Several values for one entry are separate records, joined by “and”; a condition that tells them apart may be missing. Identical values can stand only once. Records with an inconclusive call do not appear. A structure can be active in one record and inactive in another. Activity calls are given as the source filed them. Calls follow the shape of the dose curve; as a rule, active = well fitted curve in the direction sought with a large enough effect; inconclusive = small, poorly fitted or top-dose-only effect, or another doubt; inactive = no such curve, though single readings can be large; an effect the other way counts as inactive or inconclusive.
What was measured:
[1] = Viability qHTS for spleen associated tyrosine kinase inhibitor (SYKi) naive MV4-11 cells (AID 1963823); also: nearly all actives have a fitted effect of over 40% in size
How it was run: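 Read-out: CellTiter-Glo luminescence. Exposure: 72 hr, 37 C, 5% CO2, 95% humidity. Cells: MV4-11 without SYK inhibitor history, 500/well, qHTS format.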

[2] = Viability qHTS for spleen associated tyrosine kinase inhibitor (SYKi) drug resistant MV4-11 cells (AID 1963824); also: nearly all actives have a fitted effect of over 35% in size
How it was run: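 CellTiter-Glo luminescence, read 10 min after reagent addition, reports viability after a 72 hr compound exposure. Cells are an MV4-11 line made resistant to SYK inhibition, seeded at 500 per well onto compound-containing plates.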

[3] = Cellular viability qHTS for adrenocortical cancer (ACC) cell line SW-13 (AID 1963989); conditions: SW-13 ACC cells viability, CellTiter-Glo, 48 h; activity (max response): stronger effect = lower value; also: nearly all actives have a fitted effect of over 65% in size;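 as to activity (max response): cells grown in serum-free medium with ITS supplement; % is scaled to controls: 0 for no effect and ±100 for the full control effect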
How it was run: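 Here, serum-free SW-13 cultures were dosed up to 46 uM. Following 48 h, ATP-dependent luminescence (CellTiter-Glo) reported viable cells, and logistic modeling produced IC50 values.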

[4] = Cellular viability qHTS for adrenocortical cancer (ACC) cell line NCI-H295R (AID 1963990); also: nearly all actives have a fitted effect of over 60% in size
How it was run: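 Viability of NCI-H295R after 48 h of treatment (final up to 46 uM) measured through cellular ATP luminescence.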
Potency is read from the fitted curve at half-maximal effect.

Row | SMILES | Potency [1] | Potency [2] | activity (max response) [3] | Potency [4] | Potency [3]
1 | CCCOc1ccc2c(c1)CC[C@@H]1[C@@H]2CC[C@]2(C)C(OC)CC[C@@H]12 (some centres not stated) | inactive | inactive | 13.8% (inactive) | inactive | –
2 | O=C(c1ccc(F)c(F)c1Nc1ccc(I)cc1F)N1CC(O)([C@@H]2CCCCN2)C1 | 326 nM (active) and 235 nM (active) | 231 nM (active) and 296 nM (active) | – | 5.62 µM (active) | 12.6 µM (active)
3 | Clc1ccc(-c2nc3sccn3c2/C=N/OCc2ccc(Cl)c(Cl)c2)cc1 | inactive | inactive | 3.29% (inactive) | inactive | –
4 | CC1(C)S[C@@H]2[C@H](NC(=O)Cc3ccccc3)C(=O)N2[C@H]1C(=O)O (tested in a mixture with another compound) | inactive | inactive | 7.44% (inactive) | inactive | –
5 | Oc1ccc(Cl)c2cccnc12 | inactive | inactive | 4.85% (inactive) | inactive | –
6 | Cc1ncc(NC(=O)c2cccc(C(F)(F)F)c2)cc1-c1cnc(OC2CCOCC2)c(N2CCOCC2)c1 | 6.61 µM (active) | 5.9 µM (active) | – | – | 22.4 µM (active)
7 | CC(=O)N(c1onc(C)c1C)S(=O)(=O)c1ccc(N)cc1 | inactive | inactive | 0.743% (inactive) | inactive | –
8 | NC(=O)N/N=C/c1ccc([N+](=O)[O-])o1 | 27.3 µM (active) and inactive | 21.7 µM (active) | 4.16% (inactive) | 8.91 µM (active) | 35.5 µM (active)
9 | O=C(/C=C/c1ccc(O)c(O)c1)O[C@@H]1C[C@@](OC(=O)/C=C/c2ccc(O)c(O)c2)(C(=O)O)C[C@@H](O)[C@@H]1O | inactive | inactive | 4.38% (inactive) | inactive | –
10 | O=C(OOC(=O)c1ccccc1)c1ccccc1 | inactive | inactive | 0.27% (inactive) | – | –
11 | CCCCOC(=O)CC(CC(=O)OCCCC)(OC(C)=O)C(=O)OCCCC | inactive | inactive | 12.7% (inactive) | inactive | –
12 | CC[C@@H](C)Nc1cc(C(=O)NC2CC3CC[C@@H](C2)N3c2ccc(C(=O)C3CC3)cn2)c(C)cc1C(N)=O (some centres not stated) | 0.013 µM (active) | 0.0259 µM (active) | – | 0.355 µM (active) | 0.178 µM (active)
13 | CCCCOC(=O)c1ccc(O)cc1 | inactive | inactive | -18.3% (inactive) | inactive | –
14 | CC1=NN(c2ccc(C(=O)O)cc2)C(=O)/C1=C/c1ccc(-c2cc(C)c(C)cc2[N+](=O)[O-])o1 | 16.6 µM (active) | 18.6 µM (active) | 11.6% (inactive) | – | –
15 | Nc1nccc2c1ncn2[C@@H]1C=C(CO)[C@@H](O)[C@H]1O | 0.166 µM (active) | 0.209 µM (active) | – | – | 7.94 µM (active)
16 | CC(C)(O)CC[C@@H](O)[C@](C)(O)[C@H]1CC[C@@]2(O)C3=CC(=O)[C@@H]4C[C@@H](O)[C@@H](O)C[C@]4(C)[C@H]3CC[C@]12C | inactive | inactive | 9.11% (inactive) | inactive | –
17 | COc1cccc(OC)c1C(=O)N[C@@H]1C(=O)N2[C@@H]1SC(C)(C)[C@@H]2C(=O)O | inactive | inactive | 11.1% (inactive) | – | –
18 | CN1CCN(C(=O)c2ccc(-c3ccc4c(C=O)c(O)ccc4c3)s2)CC1 | 16.6 µM (active) | 14.8 µM (active) | 9.42% (inactive) | inactive | –
19 | COc1cc(N2CCC(N3CCN(C)CC3)CC2)ccc1Nc1ncc(Cl)c(Nc2ccccc2S(=O)(=O)C(C)C)n1 | 92 nM (active) and 148 nM (active) | 116 nM (active) and 209 nM (active) | – | 1.12 µM (active) | 5.01 µM (active)
20 | NC(CC1c2ccccc2Oc2ccccc21)(C(=O)O)C1CC1C(=O)O (configuration not stated) | inactive | inactive | 1.03% (inactive) | inactive | –
21 | CC(=O)OCC[N+](C)(C)C | inactive | inactive | 10.9% (inactive) | inactive | –
22 | Nc1ccc(C(=O)OCC(O)CO)cc1 (configuration not stated) | inactive | inactive | 13.4% (inactive) | inactive | –
23 | c1cn2cc(-c3ccc4cn[nH]c4c3)nc(Nc3ccc(N4CCOCC4)cc3)c2n1 | 0.651 µM (active) | 820 nM (active) and 1.32 µM (active) | 2.68% (inactive) | inactive | –
24 | CC1(C(=O)O)CCC2(C)CCC3(C)C(=CC(=O)C4C5(C)CCC(OC6OC(C(=O)O)C(O)C(O)C6OC6OC(C(=O)O)C(O)C(O)C6O)C(C)(C)C5CCC43C)C2C1 (configuration not stated) | inactive | inactive | 1.77% (inactive) | inactive | –

— PubChem BioAssay (NCATS)
